Among the data in PubChem BioAssay AID1778 (Sanford-Burnham Center for Chemical Genomics, 2009) are inhibition values, retold here.

Among all 290,000 compounds or so, about 260 (0.09%) were called active. What follows is part of a selection rich in actives, with near analogues and random picks from the rest. Potency and affinity values are given separately. A number with no mark means an inactive call. Rule as the data show it: active = inhibition above about 50%; inactive = the rest.

In this assay the target is Kappa-type opioid receptor (Homo sapiens) (UniProt P41145). Description: kappa opioid receptor blockers – cell-based, luminescence, uHTS (AID 1778). Particulars: KOR beta-arrestin recruitment, antagonist mode, active compounds read high; at 10 µM unless noted. For orientation: Recruitment of arrestin is a read-out of receptor activation apart from second messengers.
Sequence of Kappa-type opioid receptor (Homo sapiens) (P41145 whole entry, looked up): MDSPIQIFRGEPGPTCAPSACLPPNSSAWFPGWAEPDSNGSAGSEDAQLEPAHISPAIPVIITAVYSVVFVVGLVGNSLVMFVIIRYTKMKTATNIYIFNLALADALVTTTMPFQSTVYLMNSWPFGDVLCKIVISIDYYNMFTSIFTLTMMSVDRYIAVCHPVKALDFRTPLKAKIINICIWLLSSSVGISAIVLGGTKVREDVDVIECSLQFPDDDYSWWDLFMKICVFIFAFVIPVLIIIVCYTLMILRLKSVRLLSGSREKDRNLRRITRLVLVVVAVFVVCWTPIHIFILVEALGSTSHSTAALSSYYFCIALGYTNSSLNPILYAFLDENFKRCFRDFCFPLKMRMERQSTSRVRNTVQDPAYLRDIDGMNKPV
On to `Nc1n[nH]c2cc(=O)n(-c3ccc(Cl)cc3)nc12`, for which the inhibition was -68.5% [at 20 µM].
Turning to `C=CCN1C(=O)/C(=C\C=C2\N(C)c3ccccc3C2(C)C)SC1=S`, the inhibition was 3.2%.
Consider `O=C(NCc1ccccc1)c1c(Cl)nc(Cl)c(Cl)c1Cl`, for which the inhibition is 58.5% (active).
Turning to `N#CC(=C1N=c2ccccc2=N1)c1c(O)[nH]c2ccccc12`, the inhibition is -33.6%.
Turning to `O=C(O)c1nnn(-c2cc(C(F)(F)F)cc(C(F)(F)F)c2)c1-c1ccccc1`, the inhibition is 7.9%.
For the compound `CNC(=S)N1N=C(c2ccc(C)cc2)CC1c1ccc(N(C)C)cc1` (centres undefined), the inhibition was 7.7%.
The same measure for `CC(C)(C)C1CCC(=NNC(=S)Nc2cccnc2)CC1` (centres undefined): 11.2%.
To `CCOC(=O)c1[nH]c(C)c(C(=O)OCc2c(C)noc2C)c1C` belongs -46%.
Take `Cc1ccccc1NC(=O)COC(=O)c1ccc(S(C)(=O)=O)c([N+](=O)[O-])c1`: the inhibition is 53.9% [at 20 µM] (active).
As to `c1coc(CN=C2NC(=NCc3ccco3)c3ccccc32)c1`, the inhibition was -31.2%.
In the case of `Cc1cc(N)nc2nc(C(F)(F)F)nn12`, the inhibition is -5.6%.
On to `COc1ccc(N2CCN(C(=O)c3cc4c(=O)n(Cc5ccccc5)ccc4nc3C)CC2)cc1`, for which the inhibition was -13.1%.
As to `Oc1c(Cl)cc(CN2CCCCC2)c2cccnc12`, the inhibition is -1.6%.
Turning to `Oc1csc(Cc2nc(-c3ccc(-c4ccccc4)cc3)cs2)n1`, the inhibition was 3.4%.
Consider `O=S(=O)(O)c1cccc2c(N=Nc3ccc(O)c4ncccc34)cccc12`, for which the inhibition was -7.2%.
With `Cc1ccc(C(=O)N/C(=C\c2ccc(F)cc2)C(=O)NCCCn2ccnc2)cc1`, the inhibition was 21.6%.
In the case of `Cc1c(NS(=O)(=O)c2cccs2)cccc1-c1nc2cccnc2s1`, the inhibition is 6.3%.
To `Nc1cc(=O)[nH]c(SCC(=O)Nc2cc([N+](=O)[O-])ccc2Cl)n1` belongs 15.1%.
In the case of `COc1ccc(OC)c(NC(=O)Nc2ccc3c(c2)OCO3)c1`, the inhibition was -10.5%.
Consider `CCCC(=O)OCCNc1cc(SCCC(=O)OC)c2nonc2c1[N+](=O)[O-]`, for which the inhibition was -12.2%.
With `CCOc1ccc2nc(NC(=O)c3cnc(C)cn3)sc2c1`, the inhibition is 54.4%.
Consider `CCCOc1cccc(-c2cc(C(=O)NN)c3ccccc3n2)c1`, for which the inhibition was -44.7%.
To `Cc1nc2cncc(Br)c2n1C` belongs -11.9%; to `O=S(=O)(Nc1ccc(N=Nc2ccc(O)c3ccccc23)cc1)c1ccccc1`, -3.4%; to `CCN(CC)CCn1c2ccccc2c2cnc(N=CN(C)C)c(C#N)c21`, -24.3%.
With `CCc1nn(CC(=O)NCCCN(C)Cc2ccccc2)c(=O)c2cc3sc(C)cc3n12`, the inhibition is 1.9%.
Consider `O=[N+]([O-])c1ccc(Sc2cccc[n+]2[O-])c2nonc12`, for which the inhibition was 93% (active).
Consider `Cc1nc(Nc2nc3ccccc3o2)nc2c1CCC2`, for which the inhibition was 21.7%.
`Nc1c2c(nc3sc4c(c13)CCCC4)CCCCCC2`: the inhibition was -20.4%.
On to `CCOC(=O)c1c(N)sc(C(O)(C(F)(F)F)C(F)(F)F)c1-c1ccc(F)cc1`, for which the inhibition is -27.6%.
Regarding `CC(=O)c1ccc(Nc2ccc([N+](=O)[O-])c3nonc23)cc1`, the inhibition was 37.3% [at 20 µM].
Take `O=C(N/N=C(\c1ccccc1)c1cccnc1)c1ccc(O)cc1`: the inhibition was 28.3%.
Turning to `CC(=O)Nc1cccc(NC(=O)COc2nncc3ccccc23)c1`, the inhibition was 13.2%.
Regarding `CCn1c(CNC(=O)c2ccco2)nnc1SCC(=O)Nc1cc(C(F)(F)F)ccc1Cl`, the inhibition was 1.4%.
As to `O=C(NNc1ccccn1)C(c1ccccc1)c1ccccc1`, the inhibition was 11.4%.
For the compound `CCOc1cc(/C=C2\SC(=S)N(Nc3ccccc3)C2=O)ccc1O`, the inhibition was 9%.
Regarding `CCCC(=O)OCCNc1cc(SCc2ccco2)c2nonc2c1[N+](=O)[O-]`, the inhibition is 9.3%.
Take `Cc1nn(C)cc1CNC(=O)C1(C)CC1(Cl)Cl` (centres undefined): the inhibition was 11.1%.
In the case of `O=c1[nH]c(-c2ccccn2)nc2ccccc12`, the inhibition was 13.8%.
Take `COc1ccccc1/C=N/N1C(=O)c2cccc3cccc(c23)C1=O`: the inhibition is -44.5%.
With `COc1ccccc1N1CCN(Cc2cc3c(cc2Br)OCCO3)CC1`, the inhibition was -44.1%.
The same measure for `O=C(Nc1ccnc(-c2cccnc2)n1)c1ccc(Cl)cc1`: -18.4%; for `CCOc1ccc2noc3c2c1C(=O)c1ccccc1-3`: 7.4%.
Regarding `Oc1[nH]c(=S)sc1C=C1N=c2ccccc2=N1`, the inhibition was 6.5%.
`Cc1ccccc1Cn1cc(NC(=O)CCCn2nc([N+](=O)[O-])cc2C)cn1`: the inhibition is 16.3%.
As for `CCN(CCCNC(=O)C1CCN(S(=O)(=O)CC)CC1)c1ccccc1`, the inhibition was 17.3%.
With `CC1(C)Cc2c(sc3ncn4nnnc4c23)CO1`, the inhibition was -7.5%.
To `Cc1ccc(NC(=O)CCCCCN2C(=O)[C@@H]3Cc4ccccc4CN3C2=O)c(C)c1` belongs 26.6%.
To `Oc1[nH]c2ccccc2c1N=NC(=S)NCC1CCCO1` (centres undefined) belongs -22%.
As for `O=C(NCCN1CCOCC1)C(=O)NCc1ccc2c(c1)OCO2`, the inhibition was -60.9% [at 20 µM].
With `Nc1c2c(nc3sc4c(c13)CCCCC4)CCCCC2`, the inhibition is -28.2%.
In the case of `O=C(O)/C=C/c1cccnc1`, the inhibition is 17.9%.
With `COc1cc(/C=C/c2ccc3c(Br)cc(Br)c(O)c3n2)ccc1O`, the inhibition was 57.8% (active).
The same measure for `COC(=O)c1ccc(OC(=O)c2cccnc2SC)cc1`: -3.6%.
To `O=C1CC(C2CCCO2)C(=O)N1c1ccccc1` (centres undefined) belongs -21.9%; to `Cc1ccc(NS(=O)(=O)c2cccc3cccnc23)c(Cl)c1`, 19.4%.
As to `Cc1c(C(=O)O)[nH]c2c1C(=O)CC(c1ccc(C(C)(C)C)cc1)C2` (centres undefined), the inhibition is 14.6%.
In the case of `C/C=N/NC(=O)CCNC(=O)c1ccccc1`, the inhibition was -40%.
For `COc1ccc(C(=O)N/N=C(\C)CC(=O)Nc2ccccn2)cc1OC`, the inhibition is 3.4%.

Broadly, the inhibition is the change of the read-out against control, counted positive when it falls.
